From PubChem BioAssay (NCATS) come the findings set out here.

Results filed as inconclusive are left out. A call without a number means that no potency is given here. The source made the active and inactive calls. Calls follow the shape of the dose curve; as a rule, active = well fitted cell-killing curve with a large enough effect in the repeat runs; inconclusive = weak or mixed curves, or effect the other way; inactive = flat fitted curve, though single readings scatter.
Potency is read from the fitted curve at half-maximal effect.

The experiment in a line: qHTS assay for small molecule antagonists of the retinoid-related orphan receptor gamma (ROR-gamma) signaling pathway - cell viability counter screen (AID 720652).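 Also: compound exposure lasted 16 hr before ATP read.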 To be noted: RORgamma reporter cell line viability counter screen; series mostly up to 92.2 µM. The text has this:
National Center for Advancing Translational Sciences [NCATS]
NIH Chemical Genomics Center [NCGC]
National Institutes of Environmental Health Sciences [NIEHS]
National Toxicology Program [NTP]
Nuclear steroid hormone receptors are involved in many biological processes including inflammatory responses, cell proliferation, and apoptosis. Environmental factors or compounds disrupting these nuclear receptor pathways and gene expression may promote susceptibility to immunotoxicants and autoimmune diseases. One important group of these expression factors are the retinoid-related orphan receptors. To assess compounds that may interfere with the retinoid-related orphan receptor gamma (ROR-gamma) transcription factor, a cell-based luciferase assay was used.
The CHO cell-based assay utilizes a TET-inducible ROR expression factor and ROR response element-LUC reporter gene. Reporter activity was induced using doxycycline and measured after 16hr incubation. Luminescence was read using Viewlux (PerkinElmer), where a decrease in reporter activity would show a decrease in luminescence. The cytotoxicity of the compounds against ROR response-Luc reporter gene cell line was quantified by measuring the intracellular ATP content.
1,000 cells in 4 uL/well were dispensed into white wall/solid bottom 1536-well plates using a Multidrop Combi (Thermo Scientific) dispenser. Following incubation at 37 C and 5% CO2 for 5 hr, 23 nL compound or DMSO vehicle were transferred by a pin tool, then the plates were treated with 1 ul doxycycline to induce reporter gene activity. After 16 hr incubation at 37 C and 5% CO2, 5 uL/well of CellTiter-Glo reagent (Promega) was then added to each plate using a Flying Reagent Dispenser and incubated at room temperature for 30 min. The luminescence intensity was quantified on a ViewLux plate reader (PerkinElmer).
Background: In qHTS, concentration-response curves come from the screen itself.
`Oc1cc(Cl)cc(Cl)c1Cl`: the Potency result was “inactive”.
For `CC(=O)OC(C(=O)c1ccccc1)c1ccccc1` (stereo not given), the Potency entry is “inactive”.
Under `Nc1cc(C(=O)O)c(O)c(S(=O)(=O)O)c1` stands “inactive”; under `COc1ccc(C)cc1N`, “inactive”; under `C/C=C/C=C/C=O`, 29.8 µM (active).
As for `CCCC(=O)OC(=O)CCC`, the Potency entry was “inactive”.
Next, `O=[N+]([O-])c1ccc(F)cc1F`: “inactive”; `O=C(Cl)c1ccc([N+](=O)[O-])cc1`: “inactive”.
Next, `CC(C)COC(=O)COc1cc(Cl)c(Cl)cc1Cl`: “inactive”.
Turning to `Cc1ccc(O)c(N)c1`, the Potency result was “inactive”.
Under `NC(=O)Nc1nc2ccccc2[nH]1` stands “inactive”; under `O=CC(=O)c1ccccc1`, “inactive”; under `CC(=O)Nc1cccc(C)c1`, “inactive”.
Next, `Nc1ccc2c(c1)C(=O)c1ccccc1C2=O`: “inactive”.
With `O=[N+]([O-])c1ccccc1Nc1ccccc1`, the Potency entry is “inactive”.
Under `Cc1cc2nc(N)sc2cc1C` stands “inactive”.
Next, `O=C(OCc1ccccc1)c1ccccc1O`: “inactive”; `Cc1ccc(S(N)(=O)=O)cc1`: “inactive”.
Under `Nc1ccc(N=Nc2ccccc2)c(N)c1` stands “inactive”.
Turning to `OCC(CO)(CBr)CBr`, the Potency result is “inactive”.
Under `Oc1c(Cl)cc(Cl)c(Cl)c1Cl` stands “inactive”; under `OC1CCCCC1`, “inactive”; under `CCOc1ccc2nc(N)sc2c1`, “inactive”.
Next, `CCN(CC)c1ccc(N)cc1`: “inactive”; `CCCCCCN`: “inactive”.
Consider `CC(C)S`, for which the Potency result is “inactive”.
Next, `O=C1OC(=O)c2ccccc21`: “inactive”; `CCOC(=O)C1OC1c1ccccc1` (stereo not given): “inactive”.
Next, `c1ccc(COCc2ccccc2)cc1`: “inactive”; `Oc1cc2c(cc1O)[C@H]1c3ccc(O)c(O)c3OC[C@@]1(O)C2`: “inactive”; `O=C(O)c1cc(N=Nc2ccc([N+](=O)[O-])cc2)ccc1O`: “inactive”.
With `O=c1[nH]ncc2ccccc12`, the Potency result is “inactive”.
Next, `COc1ccc(C(=O)Nc2ccccc2)cc1[N+](=O)[O-]`: “inactive”; `CC(=O)OCc1ccc2c(c1)OCO2`: “inactive”.
Under `Brc1cc(Oc2cc(Br)c(Br)c(Br)c2Br)c(Br)c(Br)c1Br` stands “inactive”; under `CCCCCCCC/C=C\CCCCCCCC(=O)N(CCO)CCO`, “inactive”; under `C=Cc1cccc(C)c1`, “inactive”.
Next, `NC(=O)c1ccc([N+](=O)[O-])cc1`: “inactive”; `Cc1c(N)cccc1Cl`: “inactive”; `Nc1ccc(-c2ccc(N)c(O)c2)cc1O`: “inactive”.
